According to PubChem BioAssay (NCI):
The panel holds about 83,000 compounds, 20% with a hit somewhere; the sample as a whole holds those more often.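 Activity criterion: percent growth below 10, measured after cells in 96-well plates were exposed to a single compound concentration for 48 hours.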 Active and inactive are the calls of the source.

The compounds below were run on KM12 colon (assay: NCI-60 one-dose screen, 48 h (100 = growth as untreated, 0 = no growth, -100 = all killed)). Settings: 10 µM unless noted.

Q: For O=C(O)C1C[C@](O)(c2ccc(F)cc2)[C@@H](c2ccc(F)cc2)O1 (some centres not stated), which growth is on record?
A: 131% (inactive)

Q: With N=C(N)c1ccc(-c2ccc(-c3ccc(Cl)cc3Cl)o2)cc1 as the compound, how does the growth read?
A: -77.7% (active)

Q: NC(N)=N/N=C/CO was tested. Which growth did it give?
A: 102% (inactive)

Q: With CCCCNC(=O)NS(=O)(=O)c1ccc(N2N=C(c3ccc(C)cc3C)CC2c2ccc(N(C)C)cc2)cc1 (configuration not stated) as the compound, how does the growth read?
A: 49.2% (inactive)

Q: With N[C@H]1CCC[C@@H]1NCCCCN1C(=O)c2cccc3cccc(c23)C1=O as the compound, how does the growth read?
A: 48.4% (inactive)

Q: How did the growth turn out when O=C1Nc2ccccc2/C1=N/N=C/c1c[nH]c2ccccc12 was run?
A: 28.5% (inactive)

Q: How did the growth turn out when C[C@@H]1CC[C@@H]2[C@@H]1[C@H](OC(=O)/C=C/c1ccccc1)[C@]1(C3CCCCC3)C[C@@H](NC(=O)CO)[C@@]2(C)O1 was run?
A: 103% (inactive)

Q: For CCCN1CCN(c2ccc3nc(-c4ccc5nc(-c6ccc(OCC)c(OCC)c6)[nH]c5c4)[nH]c3c2)CC1, which growth is on record?
A: -54.8% (active)

Q: How did the growth turn out when CCc1cc(Cc2cc(CC)cc(C(C)(C)C)c2O)c(O)c(C(C)(C)C)c1 was run?
A: 19.4% (inactive)

Q: For CNC(=O)c1c(NC(=O)c2ccc(C(C)(C)C)cc2)sc2c1CCC(=O)C2, which growth is on record?
A: -7.97% (active)

Q: Which growth does the source give for CC(C)(C)c1ccc(C(=O)Nc2sc3c(c2C(N)=O)CCC(=O)C3)cc1 here?
A: -55.6% (active)

Q: For COc1ccc(-n2nnc(C(=O)NCCc3c[nH]c4ccc(F)cc34)c2C)cc1, which growth is on record?
A: 103% (inactive)

Q: Which growth does the source give for C=CCN1C(=O)[C@]2(SC1=S)[C@H](c1cccc(Cl)c1)CN(C)[C@]21C(=O)NC2C=CC(Cl)=C[C@H]21 (some centres not stated) here?
A: 64.1% (inactive)

Q: For C=C1C(=O)O[C@H]2[C@H]1CC/C(COC(=O)/C=C\C(=O)NCc1ccc(Cn3c(=O)sn(CCCC)c3=O)cc1)=C\CC[C@@]1(C)O[C@@H]21, which growth is on record?
A: -59.7% (active)

Q: Which growth does the source give for CN1C[C@@H](c2ccc(Cl)cc2)[C@]2(NC(=S)N(c3ccc(F)c(Cl)c3)C2=O)[C@@]12C(=O)NC1C=CC(Cl)=C[C@H]12 (some centres not stated) here?
A: 55% (inactive)

Q: With c1ccc2[nH]c(SSc3nc4ncncc4[nH]3)nc2c1 as the compound, how does the growth read?
A: 15.1% (inactive)

Q: With CCCCCOC(=O)c1cccc(NC(=O)CN(CC)CC)c1 as the compound, how does the growth read?
A: 104% (inactive)

Q: With CN(CCCCCCCCNc1ccnc2ccccc12)Cc1ccc(-c2ccc(-c3ccc(C#N)cc3)s2)cc1 as the compound, how does the growth read?
A: -68.6% (active)

Q: CN(C)c1ccc2cc(-c3ccc(Cl)c(Cl)c3)c(N)nc2c1 was tested. Which growth did it give?
A: 28.9% (inactive)

Q: With CCN(CC)CC(=O)Nc1cccc(C(=O)OC(C)C)c1 as the compound, how does the growth read?
A: 105% (inactive)

Q: CN(C)S(=O)(=O)n1cnc([C@@H]2[C@@H]3C(=O)OC[C@@H]3C[C@]23N=CN(Cc2ccccc2)C3=O)c1 was tested. Which growth did it give?
A: 104% (inactive)

Q: Which growth does the source give for O=C(Oc1ccc([N+](=O)[O-])cc1)c1ccc(CBr)cc1 here?
A: 103% (inactive)

Q: With CCN(CC)CCOc1ccc(/C(=C(\C)c2ccc(F)c(OC)c2)c2ccc(Cl)cc2)cc1 as the compound, how does the growth read?
A: -3.3% (active)

Q: Which growth does the source give for CCOC(=O)c1nnn(C(Cc2ccccc2Cl)C(=O)OCC)c1C (configuration not stated) here?
A: 102% (inactive)

Q: COc1ccc2c(c1)/C(=C\c1sc(=S)[nH]c1O)C(C(=O)O)=N2 was tested. Which growth did it give?
A: 99.6% (inactive)

Q: Cc1cc(Cc2cc(C)cc(C(C)(C)C)c2O)c(O)c(C(C)(C)C)c1 was tested. Which growth did it give?
A: 29.8% (inactive)

Q: N#Cc1c(N)nc2c(nnn2-c2cccc(Br)c2)c1N was tested. Which growth did it give?
A: 97% (inactive)

Q: Nc1ccc(-c2cc3c(Nc4ccc(OCc5cccc(F)c5)c(Cl)c4)ncnc3s2)cc1 was tested. Which growth did it give?
A: 24% (inactive)

Q: Which growth does the source give for COc1cccc(-c2nc3sccn3c2-c2ccnc(NCCNS(=O)(=O)c3c(Cl)cccc3Cl)c2)c1 here?
A: 46.7% (inactive)

Q: With CC(=O)OCCc1ccccc1 as the compound, how does the growth read?
A: 150% (inactive)

Q: For NS(=O)(=O)Oc1ccc(-c2sc3cc(O)ccc3c2C(=O)c2ccc(OCCN3CCCCC3)cc2)cc1, which growth is on record?
A: 65.3% (inactive)

Q: How did the growth turn out when NC(=O)c1c(NC(=O)c2ccc(C(F)(F)F)cc2Cl)sc2c1CCC(=O)C2 was run?
A: -56.7% (active)

Q: For Cc1c(C)c2c(c(C)c1NC(=O)/C=C\C(=O)O)CCC(C)(CCCC(C)CCCC(C)CCCC(C)C)O2 (configuration not stated), which growth is on record?
A: 29.2% (inactive)

Q: For Cl.Fc1c[c-]c(-c2ccccn2)c(F)c1.[Pt].c1ccc([PH+](C[PH+](c2ccccc2)c2ccccc2)c2ccccc2)cc1, which growth is on record?
A: -82% (active)

Q: Which growth does the source give for O=C(Nc1ccccc1)c1sc(-c2cccc(C(F)(F)F)c2)cc1O here?
A: 92.3% (inactive)

Q: How did the growth turn out when COc1ccc(/C(C)=N/NS(=O)(=O)c2ccc(C)cc2)cc1OC was run?
A: 108% (inactive)

Q: How did the growth turn out when O=C(CC12CC3CC(CC(C3)C1)C2)NCCOCCOCCOCCNC(=O)c1cc2c(o1)C(=O)c1ccccc1C2=O was run?
A: 2.29% (active)
